Source: PubChem
An excerpt weighted towards active compounds, which were near 7.2% of everything screened.
Luciferase inh: blocks purified firefly luciferase enzyme activity; 76,000 compounds, 2.5% hits; AID 1347043; purified P. pyralis luciferase, luminescence, biochemical; Potency, µM (series often up to 115 µM), actives largely listed as inhibitors; P08659; also: nearly all actives have a fitted effect of over 65% in size
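FLuc 10nM, D-luciferin 10uM, ATP 10uM, Mg acetate 10mM, Tris acetate pH 7.5, Tween/BSA; cpd qHTS; enzyme added last; CCD luminescence.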
HEK cytotox: HEK 293 cell cytotoxicity; Potency, µM (highest dose often 115 µM), most hits filed as inhibitors; AID 1345083; 94,000 compounds, 6.6% hits; HEK 293 viability, ATP luminescence (CellTiter-Glo), 48-72 h; also: nearly all actives have a fitted effect of over 60% in size
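ATP-coupled CellTiter-Glo luminescence served as viability read-out, recorded 10 min after reagent addition at room temperature. HEK 293 cells, 250 cells/well, had been incubated with pintool-transferred compound for 48 or 72 hr at 37 degree Celsius.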
SNCA expr inh: reduces expression of the alpha-synuclein gene; HEK-293 SNCA-luciferase knock-in, luminescence, 24 h; Potency, µM (doses to about 57.2 µM), actives largely listed as inhibitors; 140,000 compounds, 0.17% hits; also: nearly all actives have a fitted effect of over 45% in size
NIH3T3 tox: kills NIH 3T3 cells. AID 1345082. 94,000 compounds, 4.3% hits. Potency, µM (top dose mostly 96.7 µM), actives largely listed as inhibitors. NIH 3T3 viability, CellTiter-Glo ATP luminescence, 48-72 h; also: nearly all actives have a fitted effect of over 55% in size
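Luminescent ATP readout (CellTiter-Glo, 10 min RT) after 48 or 72 hr compound exposure of NIH 3T3 cells seeded at 400 cells/well in 1536-well format; quantitative HTS.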
SNCA viab count: counter-screen for SNCA expression inhibitors: cell viability. HEK-293-SNCA-luc viability, GF-AFC fluorescence, 24 h. Potency, µM (highest dose often 57.1 µM), hits mostly cytotoxic. 150,000 compounds, 0.12% hits. AID 1671193; also: nearly all actives have a fitted effect of over 30% in size
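HEK-293-SNCA-luc cells (1500/well) plated 24 h, then exposed 24 h to a dilution series; GF-AFC added 30 min at 37C, fluorescence 405/540 nm; normalised to medium-only and DMSO wells, Hill fit.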
NPR1 antag: human Npr1 receptor antagonism; HEK293 hNpr1 GloSensor cGMP, ANP-stimulated luminescence; Potency, µM (titrated, usually from 46.3 µM), actives largely listed as inhibitors; 76,000 compounds, 1.6% hits; AID 1347048; calls by dose curve; also: nearly all actives have a fitted effect of over 60% in size
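HEK293 cells stably expressing human Npr1 and cGMP GloSensor pGS-40F, loaded 2 h with 2% GloSensor reagent, given compound 30 min at room temperature. Luminescence read before and 20 min after 0.1 nM hNppA.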
Hits are given with their value; ! = not active in a repeat; [ ] = dose if it differs, or a comment. Unless noted, calls follow the shape of the dose curve; as a rule, active = well fitted curve in the direction sought with a large enough effect; inconclusive = small, poorly fitted or top-dose-only effect, or another doubt; inactive = no such curve, though single readings can be large; an effect the other way counts as inactive or inconclusive.

C(#Cc1nc2ncccc2nc1OCCN1CCCC1)c1ccccc1 was read as SNCA viab count 15µM.
O=[N+]([O-])c1cccc(-c2noc([C@@H]3Cc4nc[nH]c4CN3)n2)c1 was read as Luciferase inh 45µM!, HEK cytotox inconclusive, SNCA expr inh inactive, NIH3T3 tox inactive, SNCA viab count inactive and NPR1 antag inactive.
For O=C(NCCC1CCN(C(=O)Nc2ccc(F)cc2)CC1)c1cc(F)ccc1F the results were Luciferase inh inactive, HEK cytotox inactive, SNCA expr inh inactive, NIH3T3 tox inactive, SNCA viab count inactive and NPR1 antag inactive.
COc1ccc(CNC(=O)C2CCN(c3nccc(Nc4ccc(C)cc4)n3)CC2)cc1 was read as HEK cytotox inconclusive, SNCA expr inh inactive, NIH3T3 tox 28.2µM and SNCA viab count inactive[12.5 µM].
CCc1nc(-c2ccc(OC3CCN(C(=O)Cc4cccc(OC)c4)C3)cc2)no1 (stereo unspecified) was read as Luciferase inh inactive, HEK cytotox inconclusive, SNCA expr inh inactive, NIH3T3 tox inactive, SNCA viab count inactive and NPR1 antag inconclusive.
`CN(c1cc(=O)c2ccnc(-c3ccc(O)c(F)c3)c2o1)C1CCOCC1` gave Luciferase inh inactive, HEK cytotox inactive, SNCA expr inh inactive, NIH3T3 tox 8.9µM, SNCA viab count inactive and NPR1 antag inactive.
Screening Cc1cccc(-c2nocc2CCC(=O)NC2CCN(Cc3ccccc3)CC2)c1 returned Luciferase inh 31.6µM, HEK cytotox inconclusive, SNCA expr inh inactive, NIH3T3 tox inconclusive, SNCA viab count inactive and NPR1 antag inactive.
Screening COc1ccc(CCc2nc3cc(-c4c(C)noc4C)ccc3n2C[C@H](C)N2CCOCC2)cc1Cl returned SNCA viab count inactive.
For Cn1ccnc1CN1C(=O)CO[C@H](c2ccc(NC(=O)COc3ccccc3)cc2)[C@H]1CO the results were Luciferase inh inconclusive, HEK cytotox inactive, SNCA expr inh inactive, NIH3T3 tox inactive, SNCA viab count inactive and NPR1 antag inactive.
`O=C1Cc2c(-c3cccc4ccccc34)n[nH]c2CN1CCc1ccncc1` gave Luciferase inh inactive, HEK cytotox 79µM, SNCA expr inh inactive, NIH3T3 tox inconclusive, SNCA viab count inactive and NPR1 antag inactive.
For O=C(NCc1ccccc1)c1cnc2n1CCN(CCCc1ccccc1)CC2 the results were Luciferase inh inactive, HEK cytotox inconclusive, SNCA expr inh inconclusive, NIH3T3 tox 25µM, SNCA viab count inactive and NPR1 antag inactive.
For Clc1ccc2ncc(-c3cccc(NC4CNC4)n3)n2c1 the results were SNCA expr inh 0.607µM and SNCA viab count inactive.
Screening COc1cccc(CNC(=O)CCC2CCN(C(=O)c3ccccc3)CC2)c1 returned Luciferase inh inactive, HEK cytotox inconclusive, SNCA expr inh inactive, NIH3T3 tox inactive, SNCA viab count inactive and NPR1 antag inactive.
Screening Cc1noc(-c2cccn3c(CNC(=O)c4ccoc4)nnc23)n1 returned Luciferase inh inactive, HEK cytotox inactive, SNCA expr inh inactive, NIH3T3 tox inactive, SNCA viab count inactive and NPR1 antag inactive.
For Cc1nn2c(c1-c1ccccc1[S+](C)(=O)[O-])N(Cc1ccc3[nH]ccc3c1)CCC2 the results were Luciferase inh inactive, HEK cytotox inconclusive, SNCA expr inh inactive, NIH3T3 tox inactive, SNCA viab count inactive and NPR1 antag inactive.
For COC(=O)C1=C(C)N=C2SC=C(CC(=O)N3CCCC3)N2C1c1ccccc1OC (stereo unspecified) the results were Luciferase inh inactive, HEK cytotox inactive, SNCA expr inh inactive, NIH3T3 tox inactive, SNCA viab count inactive and NPR1 antag inactive.
`COc1ccccc1-c1cnc(Nc2ccc3c(c2)OCCO3)c2c1CCO2` gave Luciferase inh 14µM, HEK cytotox inconclusive, SNCA expr inh inactive, NIH3T3 tox inactive, SNCA viab count inactive and NPR1 antag inconclusive.
`Cc1nc2scc(CC(=O)NCCC(C)C)n2c(=O)c1-c1cc(C)n(-c2ccc(F)cc2)n1` gave Luciferase inh inactive, HEK cytotox inactive, SNCA expr inh inactive, NIH3T3 tox inactive, SNCA viab count inactive and NPR1 antag inactive.
For CN(C)c1nc2c(c(=O)[nH]1)CCN(Cc1cc(F)c(F)c(F)c1)CC2 the results were Luciferase inh inactive, HEK cytotox inactive, SNCA expr inh inactive, NIH3T3 tox inactive, SNCA viab count inactive and NPR1 antag inactive.
Screening CCN1c2cc(C(=O)Nc3ccc(N(C)C)cc3)ccc2C(=O)N2CCCCCC21 (stereo unspecified) returned Luciferase inh 18µM, HEK cytotox 40µM, SNCA expr inh inactive, NIH3T3 tox inconclusive, SNCA viab count inactive[12.5 µM] and NPR1 antag inactive.
`CC(C)N1CCC(N2CCCC(N3CCN(c4cccc(C(F)(F)F)c4)CC3)C2)CC1` (stereo unspecified) gave Luciferase inh inactive, HEK cytotox 20µM, SNCA expr inh inactive, NIH3T3 tox inconclusive, SNCA viab count inactive and NPR1 antag inactive.
Screening COc1ccccc1-c1[nH]nc2ncc(C(=O)NCC3CCOCC3)nc12 returned Luciferase inh inactive, HEK cytotox inactive, SNCA expr inh inactive, NIH3T3 tox 40µM, SNCA viab count inactive and NPR1 antag inactive.
`CC(C)c1ccc(CC(=O)N2CCCc3ncc(C(=O)NCC4CCCO4)cc32)cc1` (stereo unspecified) gave Luciferase inh inactive, HEK cytotox inconclusive, SNCA expr inh inactive, NIH3T3 tox inconclusive, SNCA viab count inactive and NPR1 antag inactive.
Cc1ccc(C)c(NC(=O)C2CCN(C(=O)c3ncn4c3COC(c3ccc(F)cc3)C4)CC2)c1 (stereo unspecified) was read as Luciferase inh 28µM, HEK cytotox inactive, SNCA expr inh inactive, NIH3T3 tox inactive, SNCA viab count inactive and NPR1 antag inactive.
For COc1ccc(C2Cn3cnc(C(=O)N4CCC(C(=O)NCc5ccc(C)cc5)CC4)c3CO2)cc1 (stereo unspecified) the results were Luciferase inh inactive, HEK cytotox inactive, SNCA expr inh inactive, NIH3T3 tox inactive, SNCA viab count inactive and NPR1 antag inactive.
`COCCn1cc(C(=O)NC2CCCc3c2[nH]c2ccccc32)c2ccccc2c1=O` (stereo unspecified) gave Luciferase inh inactive, HEK cytotox 45µM, SNCA expr inh inconclusive, NIH3T3 tox inconclusive, SNCA viab count inactive and NPR1 antag inactive.
Cc1ccccc1-c1cccc(CN2CCOC(CCN)C2)c1 (stereo unspecified) was read as Luciferase inh inactive, HEK cytotox inconclusive, SNCA expr inh inconclusive, NIH3T3 tox 20µM, SNCA viab count inconclusive and NPR1 antag inactive.
Cc1ccc(-c2cccc(CN3CCCC3C(=O)NCc3ccccc3)c2)cc1Cl (stereo unspecified) was read as HEK cytotox 50.1µM and NIH3T3 tox 44.7µM.
